# Measurements reported in PubChem BioAssay (EPA / NIEHS).
# Inconclusive results are not listed. Active and inactive are the calls of the source. Rule for the calls, unless noted: active = hit-call score of the fitted dose curve at least 0.9, where 1 is the maximum; inactive = score below 0.9.
# Assays:
# [1] = BSK_BT_PBMCCytotoxicity: PBMC Cytotoxicity Assessment in the BioMAP Diversity Plus: BT Assay (AID 2284225); details: primary human B cells with PBMC
# Procedure, shortened: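 75,000 cells/well; cpd 1 h → SEB + TSST-1 (20 ng/mL final each) → 90 h → Alamar Blue 6 h → fluor. 546/580 nm. DMSO = neg. control/baseline.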
# [2] = read-out: Secreted IgG (sIgG), gene 3500; test: BSK_BT_sIgG: BioMAP Diversity Plus: BT Assay for Secreted IgG (sIgG) Biomarker Activity (AID 2284226); details: primary human B cells with PBMC
# Procedure: BSK_BT is a cell-based, multiplexed-readout assay that uses B cell and peripheral blood mononuclear cells, a human vascular primary cell co-culture, with measurements taken at 24 hours after chemical dosing in a microplate: 96-well plate.BSK_BT_sIgG is an assay component measured in the BSK_BT assay. It measures secreted IgG related to regulation of gene expression using ELISA technology.Data from the assay component BSK_BT_sIgG was analyzed at the endpoint, BSK_BT_sIgG, in the positive analysis fitting direction relative to DMSO as the negative control and baseline of activity. Using a type of cytokine quantitation reporter, gain or loss-of-signal activity can be used to understand protein changes. To generalize the intended target to other relatable targets, this assay endpoint is annotated to the 'immunoglobulin' intended target family, where the subfamily is 'IgG'.
# The levels of cell surface (or secreted, indicated by the prefix "s") biomarker endpoints were measured by ELISA. Overt cytotoxicity to cells in confluent adherent cultures (all systems other than the BT system) was assessed by measuring total protein levels using sulforhodamine B (SRB) staining in parallel cultures at the time of biomarker measurements, indicated as SRB endpoints. For proliferation assays for adherent cell types, individual cell types are cultured at sub-confluence and relative cell numbers quantified by SRB staining at time points optimized for each system (48 h: 3C and CASM3C systems; 72 h: BT and HDF3CGF systems; 96 h: SAg system). SRB was performed by staining cells with 0.1% SRB after fixation with 10% TCA and reading wells at 560 nm.Viability and proliferation of PBMC (T cells) was quantified by Alamar Blue reduction for the SAg and BT systems. […] Then, Alamar Blue (20 uL/well) (Invitrogen, Cat DAL1100) was added for 6 h, and the plates were read with a fluorescence microplate reader at 546/580 nm (excitation/emission). […] Plates were read after 6 h.
# [3] = BSK_BT_Bcell_Proliferation: Viability Assessment in the BioMAP Diversity Plus: BT Assay for B cell Proliferation (AID 2284227); details: primary human B cells with PBMC
# Procedure, shortened: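 SRB-based protein staining (0.1% SRB after 10% TCA fixation, 560 nm) quantifies proliferation in human B cells co-cultured with PBMC, 72 h post-dosing, with signal gain scored relative to DMSO negative control.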
# [4] = read-out: Interleukin 6 (IL6), IL6 (gene 3569); test: BSK_BT_xIL6: BioMAP Diversity Plus: BT Assay for Interleukin 6 (IL6) Biomarker Activity (AID 2284228); details: primary human B cells with PBMC
# Procedure, shortened: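 Human B cell plus PBMC co-culture exposed to test chemical for 24 h; secreted IL-6 quantified by Luminex xMAP bead assay. Activity fitted in the positive direction against DMSO as negative control and baseline.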
# [5] = CCTE_Mundy_HCI_hN2_NOG_NeuriteCount: CCTE's Neurite Outgrowth Assay in human hN2 cells for Neurite Count, Mundy Lab (AID 2284219; active = hit-call score of the fitted dose curve at least 0.9, where 1 is the maximum)
# Procedure, shortened: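 In this morphology assay, hNP1-derived neurons received test chemical 2 h post-plating and were fixed two days later in warm paraformaldehyde/sucrose containing Hoechst 33342. Neurites, labelled by rabbit anti-βIII-tubulin (1:800) and Alexa Fluor-488 (1:500), were counted automatically.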
# [6] = CCTE_Mundy_HCI_hN2_NOG_NeuriteLength: CCTE's Neurite Outgrowth Assay in human hN2 cells for Neurite Length, Mundy Lab (AID 2284220; active = hit-call score of the fitted dose curve at least 0.9, where 1 is the maximum)
# Procedure, shortened: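 Plate hNP1-derived neurons, then add chemical 2 h later as a 1/10 dilution. Stain with anti-βIII-tubulin then Alexa Fluor-488 secondary, and image automatically to measure neurite length.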
# [7] = CCTE_Mundy_HCI_hN2_NOG_NeuronCount: CCTE's Neurite Outgrowth Assay in human hN2 cells for Neuron Count, Mundy Lab (AID 2284221; active = hit-call score of the fitted dose curve at least 0.9, where 1 is the maximum)
# Procedure, shortened: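 Read-out is the number of betaIII-tubulin-positive neurons imaged by automated high-content analysis, with DMSO as negative control.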
# [8] = CCTE_Mundy_HCI_Cortical_Synap_Neur_Matur_NeuriteCount: CCTE's Synaptogenesis and Neurite Maturation Assay in rat cortical cells for Neurite Count, Mundy Lab (AID 2284222);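 for outcome: exposure from day 7 to day 12 in vitro with readout at day 12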
# Procedure: CCTE_Mundy_HCI_Cortical_Synap&Neurite_Matur is a multiplexed, cell-based-readout assay that uses rat primary cortical cells with measurements taken at 288.33 hours after chemical dosing in a microplate: 96-well plate.CCTE_Mundy_HCI_Cortical_Synap_Neur_Matur_NeuriteCount is one of eight components of the CCTE_Mundy_HCI_Cortical_Synap&Neurite_Matur assay. It measures synaptogenesis and neurite maturation related to number of neurites using High Content Imaging of fluorescently labelled markers.[…] Using a type of morphology reporter, loss -of-signal activity can be used to understand developmental effects.
# Cells are plated onto 96 well plates and allowed 2 hr for attachment to the substrate. At days in vitro (DIV) 5, Cytosine Arabinoside (AraC) is added to arrest glial cell growth. Chemicals are dosed and a media change is performed at DIV 7 of differentiation and is continued through DIV 12 when the experiment is terminated. Cells are fixed with […] and Hoechst Dye. Cells are stained using Millipore Mouse anti-MAP2MAB3418 (1:800) and Millipore Rabbit anti-Synaptophysinsc-1750 (1:250) primary antibodies and Alexa Fluor-488 goat anti-mouse and AlexaFluor-546 goat anti-rabbit secondary antibodies to label neuronal cell nuclei, synapses and neurites. A Cellomics ArrayScan VTi HCS Reader is used for automated image acquisition and analysis of neurite outgrowth.
# [9] = CCTE_Mundy_HCI_Cortical_Synap_Neur_Matur_CellBodySpotCount: CCTE's Synaptogenesis and Neurite Maturation Assay in rat cortical cells for Cell Body Spot Count, Mundy Lab (AID 2284223)
# Procedure, shortened: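 Rat primary cortical cultures received AraC at DIV 5 to arrest glia, were dosed with chemical at DIV 7 with media change, and were fixed at DIV 12 (288.33 h). Synaptophysin puncta on MAP2-positive cell bodies per neuron were counted by high-content imaging versus DMSO.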
# [10] = CCTE_Mundy_HCI_hNP1_Pro_ResponderAvgInten: CCTE's Proliferation Assay in human neuroprogenitor cells, Mundy Lab (AID 2284224; active = hit-call score of the fitted dose curve at least 0.9, where 1 is the maximum;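 note: human neural progenitor cells hNP1 derived from WA09 embryonic stem cells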)
# Procedure, shortened: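 Proliferation was scored as BrdU labelling intensity in human neural progenitors derived from WA09 embryonic cells, measured 26.25 hours after chemical dosing. Activity was fitted relative to DMSO.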
structure (smiles),measurement,setting,value
CCC(C)OC(=O)N1CCCCC1CCO (stereo not drawn),outcome,[1],inactive
same,outcome,[2],inactive
same,outcome,[3],inactive
same,outcome,[4],inactive
N#CSCSc1nc2ccccc2s1,AC50,[1],3.65 µM (active)
same,AC50,[2],3.18 µM (active)
same,AC50,[3],5.47 µM (active)
same,AC50,[4],4.1 µM (active)
CC1(C)C(C=C(Cl)Cl)C1C(=O)OCc1cccc(Oc2ccccc2)c1 (stereo not drawn),outcome,[5],inactive
same,outcome,[6],inactive
same,AC50,[7],20.2 µM (active)
same,outcome,[8],inactive
same,outcome,[9],inactive
same,outcome,[10],inactive
CCCN(CCC)C(=O)SCC,outcome,[8],inactive
same,outcome,[9],inactive
same,outcome,[10],inactive
CC(C)(c1ccc(O)cc1)c1ccc(O)cc1,AC50,[5],77.3 µM (active)
same,AC50,[6],78.8 µM (active)
same,AC50,[7],50 µM (active)
same,outcome,[9],inactive
same,outcome,[10],inactive
Cc1nn(C)c(Oc2ccccc2)c1C=NOCc1ccc(C(=O)OC(C)(C)C)cc1,AC50,[8],0.00454 µM (active)
same,AC50,[9],0.00403 µM (active)
same,AC50,[10],7.65 µM (active)
C#CCOC(=O)[C@@H](C)Oc1ccc(Oc2ncc(Cl)cc2F)cc1,outcome,[8],inactive
same,outcome,[9],inactive
same,AC50,[10],50 µM (active)
O=C(O)c1ccccc1,outcome,[5],inactive
same,outcome,[6],inactive
same,outcome,[7],inactive
same,outcome,[8],inactive
same,outcome,[9],inactive
CCN(CC)C(=O)c1cccc(C)c1,outcome,[8],inactive
same,outcome,[9],inactive
same,outcome,[10],inactive
COCCO,outcome,[1],inactive
same,outcome,[2],inactive
same,outcome,[3],inactive
same,outcome,[4],inactive
S=C(S)NCCNC(=S)S.[Mn+2].[S-]C([S-])=NCCN=C([S-])[S-].[Zn+2],outcome,[8],inactive
same,outcome,[9],inactive
CSC(=O)c1cccc2nnsc12,outcome,[8],inactive
same,outcome,[9],inactive
S=C([S-])NCCNC(=S)[S-].[Mn+2],outcome,[5],inactive
same,outcome,[6],inactive
same,outcome,[7],inactive
same,outcome,[9],inactive
